A short description of assay [1]: qHTS assay to identify small molecule agonists of the RXR signaling pathway - cell viability counter screen (AID 1159529).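 Further: HEK 293T cells carrying an RXR-alpha UAS beta-lactamase reporter; series mostly up to about 77 µM; nearly all actives have a fitted effect of over 50% in size.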 Summed up:
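RXR-alpha-UAS-bla HEK 293T cells in medium with 2% charcoal-stripped FBS were preincubated 5 hr, then exposed to compounds for 16 hr at 37 C. Viability was read as CellTiter-Glo luminescence after 30 min at room temperature.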
For orientation: Quantitative high-throughput screening tests each substance at several concentrations.

A short description of assay [2]: qHTS assay to identify small molecule antagonists of the retinoid acid receptor (RAR) signaling pathway - cell viability counter screen (AID 1159551). Further: nearly all actives have a fitted effect of over 35% in size. The method in brief: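 Cytotoxicity counter screen in C3RL4 cells: 6 h compound exposure with 1 uM retinol (final), viability from cellular ATP by luminescence.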
Assay [3] can be described thus: qHTS assay to identify small molecule antagonists of the retinoic acid receptor (RAR) signaling pathway (AID 1159552; further: nearly all actives have a fitted effect of over 50% in size). Summed up: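 RARE-luc C3RL4 cells; cpds + 1 uM (final) retinol, 6 hr, 37 C/5% CO2; luciferase reagent, 30 min RT, luminescence readout. Inhibitors of retinol-driven signal scored.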
Assay [4] can be described thus: qHTS assay to identify small molecule agonists of the retinoic acid receptor (RAR) signaling pathway (AID 1159553). Summed up: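 Agonist activity was scored in C3RL4 cells bearing a retinoic acid response element luciferase construct. Cells were treated with compounds for 6 hr at 37 C, and luciferase signal was measured as luminescence.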
Assay [5] is described as follows: qHTS assay to identify small molecule antagonists of the estrogen related receptor (ERR) signaling pathway from Tox21 library - cell viability counter screen (AID 1224834). Further: nearly all actives have a fitted effect of over 30% in size. The method in brief: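 Cytotoxicity of test substances is gauged in the same ERR cells used for the antagonist screen, after 17.5 h of compound treatment at 37 C, by CellTiter-Fluor fluorescence measured after 30 min.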

Assay [6] addresses Luciferin 4-monooxygenase (Photinus pyralis) (UniProt P08659). The assay is described as follows: qHTS assay to identify small molecule inhibitors of firefly luciferase (AID 1224835). Further: nearly all actives have a fitted effect of over 25% in size. Further: potency means the concentration at half of the fitted maximal effect. On activity change, negative = inhibition: series mostly up to about 120 µM. The method in brief:
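Biochemical qHTS: compounds run as interplate titrations against purified firefly enzyme, with D-luciferin and ATP each at its KM concentration. Light output recorded by CCD imaging.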

Assay [7] in a line: qHTS assay to identify small molecule agonists of the constitutive androstane receptor (CAR) signaling pathway - cell viability counter screen (AID 1224836). Further: series mostly up to about 92 µM; nearly all actives have a fitted effect of over 45% in size. Summed up: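 HepG2 cells stably carrying hCAR and a CYP2B6-2.2kb reporter were plated 4 h, then given compounds at 15 concentrations plus PK11195 (final 0.75 uM). After 23 h at 37 C, viability was read by CellTiter-Fluor fluorescence.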

A short description of assay [8]: qHTS assay to identify small molecule antagonists of the constitutive androstane receptor (CAR) signaling pathway - cell viability counter screen (AID 1224837). Further: series mostly up to about 92 µM; nearly all actives have a fitted effect of over 45% in size. The method in brief: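 Multiplexed cytotoxicity read-out for the CAR antagonist screen: double-stable HepG2-CYP2B6-hCAR cells co-treated with 50 nM CITCO (final) and compound over 15 concentrations, incubated 23 hr, then assessed by CellTiter-Fluor fluorescence.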

In assay [9] the target is Nuclear receptor subfamily 1 group I member 3 (Homo sapiens) (UniProt Q14994). The assay is described as follows: qHTS assay to identify small molecule antagonists of the constitutive androstane receptor (CAR) signaling pathway (AID 1224838). Further: nearly all actives have a fitted effect of over 40% in size. Summed up: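 Compounds were titrated across 15 concentrations onto HepG2 cells double-stably expressing hCAR and a CYP2B6-2.2kb reporter, together with 50 nM CITCO (final). After 24 h at 37 C, luciferase activity was measured by luminescence.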
Chain of Nuclear receptor subfamily 1 group I member 3 (Homo sapiens) (Q14994 whole entry, looked up): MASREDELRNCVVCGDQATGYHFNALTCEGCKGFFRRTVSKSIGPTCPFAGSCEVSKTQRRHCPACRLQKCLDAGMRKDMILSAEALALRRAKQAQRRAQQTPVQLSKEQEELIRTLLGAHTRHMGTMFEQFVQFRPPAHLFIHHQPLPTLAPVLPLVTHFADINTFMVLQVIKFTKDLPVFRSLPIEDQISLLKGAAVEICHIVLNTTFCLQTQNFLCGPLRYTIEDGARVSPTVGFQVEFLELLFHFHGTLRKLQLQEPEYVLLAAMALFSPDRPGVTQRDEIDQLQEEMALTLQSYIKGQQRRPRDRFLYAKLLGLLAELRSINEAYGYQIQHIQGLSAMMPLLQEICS

Assay [10] has the same target. Briefly: qHTS assay to identify small molecule agonists of the constitutive androstane receptor (CAR) signaling pathway (AID 1224839). Further: series mostly up to about 92 µM; nearly all actives have a fitted effect of over 15% in size. Summed up: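 HepG2 cells stably expressing hCAR and a CYP2B6-2.2kb luciferase reporter were treated with compounds at 15 concentrations plus 0.75 uM PK11195 (final) for 24 h at 37 C; luminescence was read after ONE-Glo addition.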
Assay [11] in a line: qHTS assay to identify small molecule antagonists of the estrogen related receptor signaling pathway with the pleiotropic PPARgamma coactivator (PGC) from Tox21 10K library - cell viability counter screen (AID 1224840; active means well fitted cell-killing curve with a large enough effect in the repeat runs, not every such curve was filed as active; further: nearly all actives have a fitted effect of over 40% in size). Summed up:
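Step one, plate 2,000 PGC/ERR cells per well; step two, incubate 6 h at 37 C/5% CO2; step three, pin-transfer compounds; step four, incubate 17.5 h; step five, add CellTiter-Fluor and read fluorescence after 30 min.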

Assay [12] deals with Thyrotropin receptor (Homo sapiens) (UniProt P16473). The assay is described as follows: qHTS assay to identify small molecule agonists of the thyroid stimulating hormone receptor (TSHR) signaling pathway (AID 1224843; calls by dose curve; further: nearly all actives have a fitted effect of over 45% in size). The method in brief: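 Steps: seed 800 TSHR-HEK293 cells per well; add test compound and hold 30 min at ambient temperature; dispense cAMP-d2 then anti-cAMP cryptate; incubate 1 h at ambient; measure fluorescence intensity.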
Chain of Thyrotropin receptor (Homo sapiens) (P16473 whole entry, looked up): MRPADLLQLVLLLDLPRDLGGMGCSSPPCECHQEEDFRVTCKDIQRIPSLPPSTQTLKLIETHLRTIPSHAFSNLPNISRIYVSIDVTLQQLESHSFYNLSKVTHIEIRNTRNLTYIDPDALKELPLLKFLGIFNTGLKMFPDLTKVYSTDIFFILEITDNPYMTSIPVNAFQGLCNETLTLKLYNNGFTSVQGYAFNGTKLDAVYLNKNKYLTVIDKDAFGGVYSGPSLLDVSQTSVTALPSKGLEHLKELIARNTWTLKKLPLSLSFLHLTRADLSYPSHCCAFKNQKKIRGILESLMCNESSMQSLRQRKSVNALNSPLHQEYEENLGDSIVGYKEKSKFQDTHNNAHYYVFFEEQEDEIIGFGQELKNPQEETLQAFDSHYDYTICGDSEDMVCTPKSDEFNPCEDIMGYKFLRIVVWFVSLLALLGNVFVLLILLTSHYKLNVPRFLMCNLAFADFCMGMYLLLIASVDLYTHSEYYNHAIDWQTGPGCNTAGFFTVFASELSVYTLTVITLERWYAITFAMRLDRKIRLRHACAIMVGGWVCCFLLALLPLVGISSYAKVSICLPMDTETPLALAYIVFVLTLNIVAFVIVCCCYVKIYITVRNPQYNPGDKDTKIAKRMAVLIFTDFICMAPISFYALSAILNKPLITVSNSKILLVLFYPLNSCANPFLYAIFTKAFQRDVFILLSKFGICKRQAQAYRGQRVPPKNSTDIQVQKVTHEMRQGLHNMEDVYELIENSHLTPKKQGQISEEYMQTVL

A short description of assay [13]: qHTS assay to identify small molecule agonists of the hypoxia (HIF-1) signaling pathway - cell viability counter screen (AID 1224844; calls by dose curve; further: nearly all actives have a fitted effect of over 50% in size). Summed up: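 Tox21 10K compounds were added to HRE-bla ME-180 cells (0.5% dialyzed FBS) and incubated 17 hrs at 37C; ATP-based CellTiter-Glo luminescence then reported cell viability in the same wells.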
A short description of assay [14]: qHTS assay to identify small molecule agonists of H2AX (AID 1224845; active means well fitted activation curve with a large enough effect in the signal ratio in the repeat runs, not every such curve was filed as active; the % refers to the signal ratio). The method in brief: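 Wild-type CHO-K1 cells, plated overnight, exposed 3hr at 37C to 15 concentrations (0.76% DMSO final). Lysed, then HTRF anti-pH2AX (S139) cryptate and anti-H2AX-d2 antibodies, 24 hr room temperature; 665/620 nm emission read.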
A short description of assay [15]: qHTS assay to identify small molecule agonists of the hypoxia (HIF-1) signaling pathway (AID 1224846; active means well fitted activation curve with a large enough effect in the signal ratio in the repeat runs, not every such curve was filed as active; the % refers to the signal ratio). Summed up:
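Steps: seed ME-180 HRE-bla cells (2,000/well, 0.5% dialyzed FBS); incubate 5 hrs at 37C; pin-transfer compounds or DMSO; incubate 17 hrs; add LiveBLAzer B/G substrate CCF4-AM; measure reporter activation by FRET.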

Assay [16] can be described thus: qHTS assay to identify small molecule agonists of H2AX - cell viability counter screen (AID 1224847; calls by dose curve; further: top concentration of the series differs between compounds; nearly all actives have a fitted effect of over 30% in size). The method in brief:
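Wild-type CHO-K1 cells (10% FBS medium) were plated overnight at 37C, exposed to compounds at 15 concentrations for 3 hr at 37C (0.76% DMSO final), and viability was read as CellTiter-Glo luminescence after 30 min at room temperature.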

The nature of assay [17]: qHTS assay to identify small molecule agonists of the estrogen related receptor signaling pathway with the pleiotropic PPARgamma coactivator (PGC) from Tox21 10K library (AID 1224842). Further: nearly all actives have a fitted effect of over 15% in size. Summed up:
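PGC/ERR reporter cell line, 2,000 cells per well, incubated 6 h at 37 C before 23 nL compound in DMSO was added. After 18 h at 37 C, One-Glo luminescence read following 30 min at room temperature.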

A short description of assay [18]: qHTS assay to identify small molecule antagonists of the estrogen related receptor (ERR) signaling pathway from Tox21 library (AID 1224848). Further: nearly all actives have a fitted effect of over 50% in size. The method in brief: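 Luminescent reporter read-out (ONE-Glo) from NTP's ERR cell line after 18 h treatment at 37 C with DMSO-dissolved Tox21 compounds; cells pre-plated 6 h beforehand at 2,000 per well.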

Inconclusive results are not listed. Unmarked numbers belong to inactive results. Active and inactive are the calls of the source. Unless noted, the call rests on the fitted dose curve; in most records, active means well fitted curve in the direction sought with a large enough effect in the repeat runs; inconclusive means weak or mixed curves; inactive means no such curve, though single readings can be large; an effect the other way counts as inactive or inconclusive.
On the % scale 0 is the no-effect control and ±100 the full control effect.

Chain of Luciferin 4-monooxygenase (Photinus pyralis) (P08659 whole entry, looked up): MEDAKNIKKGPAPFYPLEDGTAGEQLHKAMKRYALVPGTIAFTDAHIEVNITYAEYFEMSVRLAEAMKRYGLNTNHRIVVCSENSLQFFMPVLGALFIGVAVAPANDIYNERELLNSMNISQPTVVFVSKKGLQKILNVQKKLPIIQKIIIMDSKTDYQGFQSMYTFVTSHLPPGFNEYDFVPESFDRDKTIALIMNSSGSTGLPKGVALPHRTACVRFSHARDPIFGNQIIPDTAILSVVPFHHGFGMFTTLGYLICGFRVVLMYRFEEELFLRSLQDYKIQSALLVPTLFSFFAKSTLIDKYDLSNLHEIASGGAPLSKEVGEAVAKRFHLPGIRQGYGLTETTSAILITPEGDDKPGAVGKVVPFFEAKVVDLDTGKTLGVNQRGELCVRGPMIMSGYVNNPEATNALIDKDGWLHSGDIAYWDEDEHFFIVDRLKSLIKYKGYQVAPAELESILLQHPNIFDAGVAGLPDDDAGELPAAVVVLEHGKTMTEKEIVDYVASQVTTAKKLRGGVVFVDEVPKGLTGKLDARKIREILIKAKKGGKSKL

On to `N[C@@H](CSCCCO)C(=O)O`, for which the activity change, negative = cytotoxicity in assay [1] was -0.377% [at 15.8 µM]; in [2], 5.07% [at 19 µM]; in assay [8], 10% [at 19 µM]; in assay [13], 0.058% [at 15.8 µM]; in assay [16], -1.29% [at 31.6 µM]. Further, the activity, negative = inhibition was 1.93% [at 19 µM] in assay [3] and 5.4% [at 19 µM] in assay [9]. The Potency result in assay [4] was “inactive”. The viability change, negative = cytotoxic in assay [5] is 1.22% [at 19 µM]; in [7], 3.99% [at 19 µM]; in assay [11], -0.0206% [at 19 µM]. Besides, the activity change, negative = inhibition in assay [6] was -1.72% [at 23.6 µM]. Moreover, the values for the activation in assay [10], in assay [12] and in assay [15] were 0.0803% [at 19 µM], 0.239% [at 19 µM] and -1.56% [at 15.8 µM], respectively. Further, the activation (H2AX phosphorylation) in [14] was 1.1% [at 31.6 µM].

Take `CN(C)CCN(C)CCO`: the compound was called inactive in [1], in assay [2], in [3], in assay [5], in assay [7] and in assay [8]. In addition, the call in assay [11], in assay [12], in [13], in [14] and in [15] was inactive. The Potency result in assay [6], in assay [9] and in [10] was “inactive” in each case.

`CC(=O)c1cc(C)oc1C`: the result in assay [1], in assay [2], in [7], in assay [8], in assay [11] and in assay [13] was inactive. For the same compound, the compound was called inactive in [14], in [15] and in [16]. For the same compound, the Potency entry in assay [4], in assay [6] and in [10] was “inactive” in each case.

`CC1CC(=O)CC(C)(C)C1` (stereo not given): the outcome in [1], in [2], in assay [3], in [5], in assay [7] and in assay [8] was inactive. For the same compound, the call in assay [11], in [12], in assay [13], in assay [14], in [15] and in assay [16] was inactive. Further, the Potency result in assay [4] and in assay [6] was “inactive” each time.

As for `c1ccc2cnccc2c1`, the compound was called inactive in assay [1], in assay [2], in assay [7], in assay [8], in [11] and in assay [17]. Further, the compound was classed as inactive in assay [13], in [14], in assay [15] and in assay [16]. Moreover, the Potency entry in assay [4], in assay [6], in assay [9], in [10] and in [18] was “inactive” in each case.

Regarding `CC(C)CCOC(=O)c1ccccc1`, the compound was called inactive in assay [1], in assay [2], in assay [3], in assay [5], in assay [7] and in [8]. In addition, the outcome in [11], in [12], in [13], in assay [14], in assay [15] and in assay [16] was inactive. The Potency entry in assay [4] and in assay [10] was “inactive” in each case. For the same compound, in assay [6], the Potency was 71 µM (active).

As to `O=[N+]([O-])c1c(Cl)cc(Cl)cc1Cl`, the result in [1], in assay [2], in assay [3], in assay [5], in assay [7] and in assay [11] was inactive. Also, the outcome in [12], in assay [13], in [14], in assay [15] and in assay [16] was inactive. Moreover, the Potency result in assay [4], in [6] and in [9] was “inactive” each time.
